# Test results as given in the supplement of paper PMC8728848.
# Shown is part of a subset that was picked to be rich in the strongest signals.
# Legend:
# Experiment in all cases: glycan array binding signal (z-score within array); higher = stronger binding
# Conditions in all cases: glycan notation: IUPAC condensed, linker removed
# [1] = target: Fuc(a1-2)Gal
# In short: (§1)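 Glycan array binding is given as a within-array Z-score, which can be read as non-binding when negative. The arrays, 3228 of them, came from the Consortium for Functional Glycomics database and were retained only where the protein sequence was available. Z-scores were averaged across arrays of the same protein sequence at different concentrations or buffers and across linkers.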
# [2] = target: Fuc(a1-3)[Gal3S(b1-4)]GlcNAc6S
# In short: as §1
# [3] = target: Gal(a1-3)Gal(b1-4)Glc
# In short: as §1
# [4] = target: Gal(a1-3)Gal(b1-4)GlcNAc
# In short: as §1
# [5] = target: Gal(a1-4)Gal(b1-4)Glc
# In short: as §1
# [6] = target: Gal(b1-3)GlcNAc
# In short: as §1
# [7] = target: Gal(b1-3)[Fuc(a1-4)]GlcNAc(b1-3)Gal(b1-4)[Fuc(a1-3)]GlcNAc
# In short: as §1
# [8] = target: Gal(b1-4)Glc
# In short: as §1
# [9] = target: Gal(b1-4)Glc6S
# In short: as §1
# [10] = target: Gal(b1-4)GlcNAc(b1-3)Gal(b1-4)GlcNAc
# In short: as §1
# [11] = target: Gal(b1-4)GlcNAc(b1-3)Gal(b1-4)GlcNAc(b1-3)Gal(b1-4)GlcNAc
# In short: as §1
# [12] = target: Gal3S(b1-4)GlcNAc
# In short: as §1
# [13] = target: Gal3S(b1-4)[Fuc(a1-3)]Glc
# In short: as §1
# [14] = target: Gal3S4S(b1-4)GlcNAc
# In short: as §1
# [15] = target: Gal3S6S(b1-4)GlcNAc6S
# In short: as §1
# [16] = target: Gal4S(b1-4)GlcNAc
# In short: as §1
# [17] = target: Glc(a1-6)Glc(a1-6)Glc
# In short: as §1
# [18] = target: Man(a1-2)Man(a1-2)Man(a1-6)[Man(a1-3)]Man
# In short: as §1
# [19] = target: Man(a1-2)Man(a1-3)Man
# In short: as §1
# [20] = target: Man(a1-2)Man(a1-3)[Man(a1-2)Man(a1-6)]Man(a1-6)[Man(a1-2)Man(a1-2)Man(a1-3)]Man(b1-4)GlcNAc(b1-4)GlcNAc
# In short: as §1
# [21] = target: Neu5Ac(a2-3)Gal(b1-3)GalNAc(b1-3)Gal(b1-4)GlcNAc
# In short: as §1
# [22] = target: Neu5Ac(a2-3)Gal(b1-4)[Fuc(a1-3)]GlcNAc6S
# In short: as §1
# [23] = target: Neu5Ac(a2-6)Gal(b1-4)GlcNAc(b1-2)Man(a1-3)[Gal(b1-4)GlcNAc(b1-2)Man(a1-6)]Man(b1-4)GlcNAc(b1-4)GlcNAc
# In short: as §1
# [24] = target: GalNAc(b1-4)GlcNAc
# In short: as §1
# [25] = target: GlcA(b1-3)Gal
# In short: as §1
# [26] = target: GlcA(b1-6)Gal
# In short: as §1
# [27] = target: GlcNAc(b1-3)Gal(b1-4)GlcNAc(b1-3)Gal(b1-4)GlcNAc(b1-3)Gal(b1-4)GlcNAc(b1-2)[GlcNAc(b1-3)Gal(b1-4)GlcNAc(b1-3)Gal(b1-4)GlcNAc(b1-3)Gal(b1-4)GlcNAc(b1-6)]Man(a1-6)[GlcNAc(b1-3)Gal(b1-4)GlcNAc(b1-3)Gal(b1-4)GlcNAc(b1-3)Gal(b1-4)GlcNAc(b1-2)Man(a1-3)]Man(b1-4)GlcNAc(b1-4)[Fuc(a1-6)]GlcNAc
# In short: as §1
# [28] = target: GlcNAc(b1-3)Gal(b1-4)GlcNAc(b1-3)Gal(b1-4)GlcNAc(b1-3)Gal(b1-4)GlcNAc(b1-3)Gal(b1-4)GlcNAc(b1-2)Man(a1-3)[GlcNAc(b1-3)Gal(b1-4)GlcNAc(b1-3)Gal(b1-4)GlcNAc(b1-3)Gal(b1-4)GlcNAc(b1-3)Gal(b1-4)GlcNAc(b1-2)Man(a1-6)]Man(b1-4)GlcNAc(b1-4)[Fuc(a1-6)]GlcNAc
# In short: as §1
# [29] = target: Kdn(a2-3)Gal(b1-4)Glc
# In short: as §1
# [30] = target: Man(a1-2)Man(a1-2)Man(a1-3)Man
# In short: as §1
# [31] = target: Man(a1-3)[Man(a1-6)]Man
# In short: as §1
# [32] = target: Neu5Ac(a2-3)Gal(b1-3)GlcNAc(b1-6)GalNAc
# In short: as §1
# [33] = target: Neu5Ac(a2-3)Gal(b1-4)GlcNAc(b1-3)Gal(b1-4)GlcNAc(b1-2)Man(a1-3)[Neu5Ac(a2-3)Gal(b1-4)GlcNAc(b1-3)Gal(b1-4)GlcNAc(b1-2)Man(a1-6)]Man(b1-4)GlcNAc(b1-4)GlcNAc
# In short: as §1
# [34] = target: Neu5Ac(a2-3)Gal(b1-4)GlcNAc(b1-6)[Neu5Ac(a2-3)Gal(b1-3)]GalNAc
# In short: as §1
# [35] = target: Neu5Ac(a2-6)Gal(b1-3)GlcNAc(b1-3)[Gal(b1-4)GlcNAc(b1-6)]Gal(b1-4)Glc
# In short: as §1
# [36] = target: Neu5Ac(a2-6)Gal(b1-4)Glc
# In short: as §1
# [37] = target: Neu5Ac(a2-6)Gal(b1-4)GlcNAc(b1-2)Man(a1-3)Man(b1-4)GlcNAc(b1-4)GlcNAc
# In short: as §1
# [38] = target: Neu5Ac(a2-6)Gal(b1-4)GlcNAc(b1-2)[Neu5Ac(a2-6)Gal(b1-4)GlcNAc(b1-4)]Man(a1-3)[GlcNAc(b1-4)][Neu5Ac(a2-6)Gal(b1-4)GlcNAc(b1-4)Man(a1-6)]Man(b1-4)GlcNAc(b1-4)GlcNAc
# In short: as §1
# [39] = target: Neu5Ac(a2-6)Gal(b1-4)GlcNAc(b1-6)[Gal(b1-3)GlcNAc(b1-3)]Gal(b1-4)Glc
# In short: as §1
# [40] = target: Neu5Ac(a2-6)GalNAc(b1-4)GlcNAc6S
# In short: as §1
# [41] = target: Neu5Ac(a2-8)Neu5Ac(a2-3)Gal(b1-3)GalNAc(b1-4)[Neu5Ac(a2-3)]Gal(b1-4)Glc
# In short: as §1
# [42] = target: Neu5Ac(a2-8)Neu5Ac(a2-3)[GalNAc(b1-4)]Gal(b1-4)Glc
# In short: as §1
# [43] = target: Neu5Ac(a2-8)Neu5Ac(a2-8)Neu5Ac(a2-3)[GalNAc(b1-4)]Gal(b1-4)Glc
# In short: as §1
# [44] = target: Neu5Gc(a2-3)Gal(b1-4)GlcNAc(b1-3)Gal(b1-4)GlcNAc(b1-2)Man(a1-3)[Neu5Gc(a2-3)Gal(b1-4)GlcNAc(b1-3)Gal(b1-4)GlcNAc(b1-2)Man(a1-6)]Man(b1-4)GlcNAc(b1-4)GlcNAc
# In short: as §1
# [45] = target: Neu5Gc(a2-6)Gal(b1-4)GlcNAc
# In short: as §1
# [46] = target: Neu5Gc(a2-8)Neu5Gc(a2-3)Gal(b1-4)GlcNAc(b1-3)Gal(b1-4)GlcNAc
# In short: as §1
# [47] = target: Neu5Gc(b2-6)Gal(b1-4)GlcNAc
# In short: as §1
binder,measurement,setting,value
"NESD (Drosophila melanogaster), NP_610025.1 (protein) MGHHHHHHSSGVDLGTENLYFQSMMEVFTFEKSYLERLKEAEAVLSWEGAVMPASQVRSEWKSYVELKIEPAGWQAIWKIPRVICEDLKLRYPTIVYGYVEQVIFDELKAVFVVTAVQDSDVHLPESNEVSLVELWPTVQQENAALNVDTTAECIDRLRFFYTHVWMPWDKDYDDDRDWVQQHLQARIQLVCDLSKNRLPRPLALHMRTLLAEAKYIQQRLDYLELDLSDAESDDEAVELNDSVAEPARKQSKAGSANGCLNVSSLPVTDLMCLHLRMAIIRSEFEILENPEMRRAYSELQSNSLKRLRCSSGRTRQSEDLLVERNSISHVVTLPGKLQQQLELLKLAQTLVKPESKVQLSNTLQDVLSICQSNDDILLSPGEHTIKFLEHLNDNGSLRGLTQPEAILSPAADLSLLPVVCSSDEDSTLLVIDGDYTLSELVLDCRHVRRGILLRNGTLTMRGCRLLGDGSSSTQEGIVCMPGASVELKSCLIENFAVGVSMRPKSSAELGSVQFKTCKTGLELLEKSASVNLQGSKCSFENCALGILADGFVLGEQRTEKVLVLNKFSELQRYNEDNLLGNCSFYNCKKNVRVFNESGQLLAQRSHQQLLEDELGGENKENIQLV",glycan array binding signal (z-score),[1],0.437
same,glycan array binding signal (z-score),[2],1.18
same,glycan array binding signal (z-score),[3],-0.126
same,glycan array binding signal (z-score),[4],-0.108
same,glycan array binding signal (z-score),[5],-0.242
same,glycan array binding signal (z-score),[6],-0.219
same,glycan array binding signal (z-score),[7],-0.47
same,glycan array binding signal (z-score),[8],3.98
same,glycan array binding signal (z-score),[9],2.75
same,glycan array binding signal (z-score),[10],0.201
same,glycan array binding signal (z-score),[11],0.303
same,glycan array binding signal (z-score),[12],0.142
same,glycan array binding signal (z-score),[13],-0.195
same,glycan array binding signal (z-score),[14],0.201
same,glycan array binding signal (z-score),[15],1.17
same,glycan array binding signal (z-score),[16],0.349
same,glycan array binding signal (z-score),[17],6.3
same,glycan array binding signal (z-score),[18],-0.364
same,glycan array binding signal (z-score),[19],-0.316
same,glycan array binding signal (z-score),[20],0.313
same,glycan array binding signal (z-score),[21],0.016
same,glycan array binding signal (z-score),[22],0.068
same,glycan array binding signal (z-score),[23],0.256
"a L Fucosidase (Streptosporangium roseum), D2B1P1_STRRD (protein) MRRKLLLVPAVGLLVIGSIFATQPVASADTPPVYEPTVESLNSHPVPQWFNDDKFGIFIHWGAYSVPAWGPRGSYAEWYGNYMNAGGSATNAHHKATYGQDFNYDAFLQQWKAEKFDPADWVKLFKDAGAKYFVLTSKHHEGMALWDSKSSGRDSVDLGPGRDLAKELFDAARKDEAKLKAGFYYSLYEWYNPAYTGRPATNPYTGAEIPYTGAPGGGDYVKDYMLPQMRELIDGYDPDIIWCDGQWEKPASYWNTAGVIADYYNKALNSGKEVAVANRCKIQSGNLDSPELDFQTPEYTVKPDIDPVKWESSRGIAHSYGYNQNEPEEDHLTSDQLVDSLVDIVSKNGNLLLDIGPKADGTIPEIQRQRLLDIGAWLKANGEAIYGTTYWNRAEEKGGPDDVRYTAKDATLYATALKWPGEQLTLGADLPVDHSTRITMLGSGARLSWSRDEQGRVVVNTPQEAGKHAYVFKIETPGVRSLLRTSSSLAKEIAPGRTISGELTVTNPGKRHTPATKLSLTVPQGWTATLGAPRVRPLGPGESVKVPISVSAPEGVAPAPYTLGLYQRTGRMGTTTALPLTVNRPNLSLGKPATQKSTGYDAPASRAVDGNTGGDWSAGSTTHTAEPEKQAWWQVDLGASARLDSVDVWNRLDCCADRLKDFWVMASDQPFTTDDLDQARTAPGVTAVHVGEQAGSPSKVKLPEGTRGRYVRIQLASPSNPLSLAEVQVRGSMARPNLSLGKPATQKSTGYDAPASRAVDGNTGGDWSAGSTTHTAEPEKQAWWQVDLGASARLDSVDVWNRLDCCADRLKDFWVMASDQPFTTDDLDQARTAPGVTAVHVGEQAGSPSKVKLPEGTRGRYVRIQLASPSNPLSLAEVQVRLEHHHHHHS",glycan array binding signal (z-score),[24],-0.528
same,glycan array binding signal (z-score),[25],-0.445
same,glycan array binding signal (z-score),[26],-0.444
same,glycan array binding signal (z-score),[27],-0.512
same,glycan array binding signal (z-score),[28],1.09
same,glycan array binding signal (z-score),[29],-0.16
same,glycan array binding signal (z-score),[30],-0.582
same,glycan array binding signal (z-score),[20],-0.104
same,glycan array binding signal (z-score),[31],0.008
same,glycan array binding signal (z-score),[32],-0.493
same,glycan array binding signal (z-score),[33],0.456
same,glycan array binding signal (z-score),[34],-0.417
same,glycan array binding signal (z-score),[35],-0.585
same,glycan array binding signal (z-score),[36],-0.462
same,glycan array binding signal (z-score),[37],-0.533
same,glycan array binding signal (z-score),[38],-0.202
same,glycan array binding signal (z-score),[39],-0.507
same,glycan array binding signal (z-score),[40],-0.481
same,glycan array binding signal (z-score),[41],-0.521
same,glycan array binding signal (z-score),[42],-0.558
same,glycan array binding signal (z-score),[43],-0.388
same,glycan array binding signal (z-score),[44],0.548
same,glycan array binding signal (z-score),[45],-0.317
same,glycan array binding signal (z-score),[46],-0.268
same,glycan array binding signal (z-score),[47],-0.474
